Data on 57 compounds can be found in PubChem BioAssay AID493131 (Broad Institute, 2011).

The structures appear in SMILES notation. The campaign covered roughly 340,000 compounds. About 3,300 (0.97%) were called active. Only a selection was taken, and actives are over-represented in it overall. Unmarked numbers belong to inactive results.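 How the source made its calls: active means mean activation above about 17%, with every replicate also reaching it (limit read from the data, passing the limit was not always enough); inconclusive means only one of the two conditions met; inactive means the rest.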

The target in this assay is Protein FosB (Mus musculus) (UniProt P13346). Put plainly: activators of delta FosB homodimer, primary screen, biochemical, fluorescence polarization, TAMRA-CDK5 oligo, single point (AID 493131).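 Further: fluorescence polarization rise as delta FosB binds a TAMRA Cdk5 AP-1 oligo.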 The conditions noted are these: purified delta FosB, at 25 µM, hits give high values, percent of positive-control signal above neutral wells.
Chain of Protein FosB (Mus musculus) (P13346 whole entry, looked up): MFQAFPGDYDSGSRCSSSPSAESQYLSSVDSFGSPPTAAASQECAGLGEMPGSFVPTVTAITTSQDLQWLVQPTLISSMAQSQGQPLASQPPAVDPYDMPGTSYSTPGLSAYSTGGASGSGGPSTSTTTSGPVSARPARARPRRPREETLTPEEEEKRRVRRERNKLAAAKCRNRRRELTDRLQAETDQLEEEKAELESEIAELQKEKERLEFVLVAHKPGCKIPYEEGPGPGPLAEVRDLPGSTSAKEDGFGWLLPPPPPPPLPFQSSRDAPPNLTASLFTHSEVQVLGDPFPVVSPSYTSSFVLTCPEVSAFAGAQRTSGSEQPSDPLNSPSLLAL
As to `O=C(CNS(=O)(=O)c1ccc(Br)s1)NCc1ccc2c(c1)OCO2`, the activation is -7.24%.

For `COc1ccc2c(c1)c(=O)c(C(=O)c1ccc(Cl)cc1)cn2CC(=O)Nc1ccc(F)cc1`, the activation was 101% (active).

As for `COc1ccc(Br)cc1C(=O)Nc1cccc(C)c1C`, the activation was 6.11%.

Consider `COC(=O)c1ccc2ccccc2c1OC1OC(CO)C(O)C(O)C1NC(C)=O` (configuration not stated), for which the activation was -0.206%.

On to `Cc1cccc(OCC(O)CN2CCN(CCN3C(=O)c4cccc5cccc(c45)C3=O)CC2)c1C` (configuration not stated), for which the activation was 62.2% (active).

On to `CC(C)C(OC(=O)c1cccs1)C(=O)NC1CCCCC1` (configuration not stated), for which the activation was 0.731%.

As for `Clc1ccc(-n2nnnc2-c2cnc(-c3ccccn3)nc2-c2cccs2)cc1`, the activation was -8.45%.

On to `CS(=O)(=O)N1CCN=C1SCc1ccc(F)cc1`, for which the activation is 1.39%.

As for `S=C(NCc1ccc2c(c1)OCO2)NCc1ccco1`, the activation is -2.47%.

For the compound `CCOc1ccc(S(=O)(=O)NCCC(=O)NCC(C)(C)N2CCOCC2)cc1`, the activation is -1.62%.

As for `CC(=O)Nc1ccc(NC(=O)COc2ccc(-c3ccccc3)cc2)cc1`, the activation was 14.5%.

For `Oc1c(C(c2ccco2)N2CCC3(CC2)OCCO3)sc2ncnn12` (configuration not stated), the activation is -7.56%.

As for `CCC(CO)Oc1cc(NC(=O)c2cccc3ccccc23)c2ncn(C(C)C)c2c1` (configuration not stated), the activation is -12.6%.

Regarding `OCCCNC(c1ccccc1)c1ccc(O)cc1` (configuration not stated), the activation is -0.537%.

With `Cc1nc(-c2ccc(Cl)cc2)sc1C1(C)CC(c2ccc(Br)cc2)=NO1` (configuration not stated), the activation is -6.82%.

Regarding `O=C1c2cccc3cccc(c23)C(=O)N1c1cccc(O)c1`, the activation is 27.4% (active).

`COC(=O)c1c(C(=O)OC)c(-c2cccc(C)c2)n2c1CS(=O)C2` (configuration not stated): the activation was -2.6%.

Consider `COc1ccccc1OCC(=O)Nc1ccccc1C(=O)NC1CC1`, for which the activation was -0.401%.

Turning to `O=C(N/N=C/c1cccc(O)c1)c1cc2c(ccc3ccccc32)o1`, the activation was 36.7% (active).

For `CCOc1ccc(-n2c(SCC(=O)Nc3ccc(OC)cc3)nc3sc4c(c3c2=O)CCN(C)C4)cc1`, the activation is 50.3% (active).

As for `Cc1noc(C)c1NC(=O)Nc1cccc2c1O[C@H](CN(C)C(=O)Nc1ccccc1)[C@@H](C)CN([C@H](C)CO)C2=O`, the activation was 4.59%.

In the case of `COc1ccc(C2=Nc3cc(C)ccc3OC2)cc1`, the activation is -10.5%.

Regarding `COc1ccc(C2NC(=O)c3ccccc3N2)cc1` (configuration not stated), the activation is -0.293%.

In the case of `COc1ccc(/C=N/NC(=O)c2ccncc2)cc1CN1CCCc2ccccc21`, the activation was -19.4%.

Turning to `CC(C)c1cc(C(=O)N/N=C/C(Br)=C/c2ccccc2)n[nH]1`, the activation was -3.49%.

With `CCCCNC(=S)N/N=C1\CCCCc2ccccc21`, the activation was -5.41%.

As to `CC1(C(=O)O)CCC(C(=O)Nc2ccc(Cl)c(Cl)c2)C1(C)C` (configuration not stated), the activation was -5.56%.

Regarding `CC(C)Sc1nc(N)nc2c1ncn2C1OC(CO)C(O)C1O` (configuration not stated), the activation is -4.1%.

With `COc1ccc(OC)c(CNC(=O)Cn2nc(C)c3c(C)n(-c4ccc(C)cc4)nc3c2=O)c1`, the activation was 113% (active).

Take `Nc1ccn(CC(=O)N2CCN(c3ccccn3)CC2)c(=O)n1`: the activation was -4.48%.

Consider `Cc1sc2ncnc(N3CCC(C(=O)NNC(=O)c4ccc(F)cc4)CC3)c2c1C`, for which the activation was -4.25%.

With `CCOc1ccc(NC(=O)CSc2ncnc3c2sc2ccccc23)cc1`, the activation was -0.561%.

With `O=C(Nc1cc(-c2nc3ncccc3o2)ccc1Cl)c1ccco1`, the activation is -46.8%.

Turning to `CC(NC(=O)CCCC1CCCCC1)c1ccc(S(N)(=O)=O)cc1` (configuration not stated), the activation was -18.3%.

With `Cc1ccc(S(=O)(=O)N2CCC(Oc3ccc(-n4cnnn4)cc3)CC2)cc1`, the activation is 58.6% (active).

Take `O=C(Nc1ccccc1)Nc1nnc(COc2ccccc2F)s1`: the activation is 28.4% (active).

With `C=CCNC(=O)/C=C/c1ccc(C(C)C)cc1`, the activation is -5.28%.

On to `O=C1c2ccncc2C(=O)N1C1CCCCC1`, for which the activation is -3.57%.

As for `COc1ccc(C(=O)Nc2ccccc2C(=O)N/N=C/c2ccccc2OC)cc1`, the activation was 38% (active).

As for `O=S(=O)(c1ccc(Cl)cc1)c1nc(-c2ccccc2F)oc1NCCN1CCOCC1`, the activation was -12.7%.

As for `CS(=O)(=O)N1CCc2nc(-c3ccccc3)sc2C1`, the activation was -1.76%.

On to `Cc1ccccc1NC(=O)CCOc1ccccc1`, for which the activation is -7.98%.

As to `Cc1cccc(Nc2nc(NCCO)nc(N3CCCC3)n2)c1`, the activation was 2.75%.

For `O=C(Nc1ccc(Br)cn1)C1CCN(S(=O)(=O)c2cccs2)CC1`, the activation was 0.962%.

Consider `COc1ccc(C(CNC(=O)c2ccc(S(=O)(=O)Nc3ccccc3F)cc2)N(C)C)cc1` (configuration not stated), for which the activation was 1.38%.

Regarding `Cc1ccc(Cn2nnc3c(=O)n(CC(=O)N4CCCCC4)cnc32)cc1`, the activation was 3.79%.

On to `C=CCNC(=O)c1ccc2c3n(nc2c1)-c1ccc(C)cc1CO3`, for which the activation is -4.63%.

As to `COC(=O)/C(=C\Nc1ccccc1)NC(=O)c1ccc(Cl)cc1Cl`, the activation was 4.01%.

Regarding `Cc1ccc(C(=O)NC(C)c2ccccc2)cc1Br` (configuration not stated), the activation was -1.72%.

As for `Cc1cc(NC(=O)CSc2nnc(-c3ccco3)n2N)no1`, the activation was 2.33%.

On to `COc1ccc(-c2cc(=O)oc3cc(OC(C)C(=O)NCC4CCC(C(=O)O)CC4)ccc23)cc1` (configuration not stated), for which the activation was 2.8%.

Take `COc1ccc(C(=O)N(C)Cc2ccc(OC)c(OC)c2OC)cc1S(=O)(=O)N1CCOCC1`: the activation is -8.82%.

`O=C(Cc1ccc(-n2c(=O)c3sccc3n(Cc3ccc(F)cc3)c2=O)cc1)NCc1ccco1`: the activation was 20.9% (active).

Consider `O=C(COc1coc(CN2CCN(c3ccccc3)CC2)cc1=O)N1CCc2ccccc21`, for which the activation is -7.12%.

With `CCn1c(/C=C/Nc2ccccc2)[n+](CC)c2ccc(C(=O)OCC(F)(F)F)cc21`, the activation is -11.5%.

On to `CCOc1cc(CO)ccc1OCC(=O)N1CCCCC1`, for which the activation was -0.227%.

In the case of `O=C(c1cccc(N2CCCC2=O)c1)N1CCOCC1`, the activation is -2.25%.
